Test results: PubChem BioAssay AID1159580 (chemical genetic matrix, 2015)
Out of some 5,500 compounds screened, about 2,000 (36%) were called active. Not shown: some 18% with an inconclusive outcome. No stated cut-off is given here; in the data, active means normalized growth mostly below about 0.91 (no sharp cut-off); inconclusive means no clear call, values can overlap the other calls; inactive means mostly above about 0.92. The list shows a part of the results.

Test: chemical genetic growth profiling, strain panel (AID 1159580);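 further: tested at 20 µM; growth read once vehicle control cultures reached saturation at 30 °C; 1 = growth at the plate median or of vehicle wells; lower values mean less growth of the strain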
Conditions: S. cerevisiae deletion strains, growth OD

Measured: normalized growth

C=C(C)[C@H]1COc2cc3oc(=O)ccc3cc2O1
inactive: locus YJR066W, strain TOR1, active compounds read low 0.926 | locus YKL009W, strain mrt4, active compounds read low 0.965 | locus YKL068W, active compounds read low 0.985 | locus YKL085W, strain MDH1 (second series), active compounds read low 0.972 | locus YKL085W, strain MDH1, active compounds read low 0.972 | locus YKR026C, strain gcn3, active compounds read low 0.979 | locus YKR091W, strain srl3, active compounds read low 0.973 | locus YLL026W, active compounds read low 0.966 | locus YLL041C, strain sdh2, active compounds read low 0.989 | locus YLR027C, strain aat2, active compounds read low 0.935 | locus YLR113W, strain HOG1, active compounds read low 0.996 | locus YLR384C, strain iki3, active compounds read low 0.993 | locus YML120C, strain ndi1, active compounds read low 0.972 | locus YMR125W, strain sto1, active compounds read low 0.982 | locus YMR129W, active compounds read low 0.989 | locus YNL183C, strain NPR1, active compounds read low 0.925 | locus YNL209W, strain ssb2, active compounds read low 0.93 | locus YNL248C, strain rpa49, active compounds read low 0.932 | locus YNL250W, strain rad50, active compounds read low 0.995 | locus YNL322C, strain KRE1 (second series), active compounds read low 0.918 | locus YNR049C, strain mso1, active compounds read low 0.923 | locus YOL012C, strain htz1 0.694 | locus YOR001W, strain rrp6, active compounds read low 0.956 | locus YOR080W, strain dia2, active compounds read low 0.921 | locus YOR231W, strain MKK1, active compounds read low 0.978 | locus YOR290C, strain snf2, active compounds read low 0.888 | locus YOR316C, strain cot1, active compounds read low 0.991 | locus YPL240C, strain hsp82, active compounds read low 0.966 | locus YPL256C, strain CLN2, active compounds read low 1.03 | locus YPR141C, strain kar3, active compounds read low 0.988
active: locus YJR043C, strain POL32, active compounds read low 0.249 | locus YKL160W, strain elf1, active compounds read low 0.749 | locus YKR001C, strain vps1, active compounds read low 0.0831 | locus YLL001W, strain dnm1, active compounds read low 0.868 | locus YLR039C, strain RIC1, active compounds read low 0.12 | locus YLR058C, strain SHM2, active compounds read low 0.571 | locus YLR102C, strain apc9, active compounds read low 0.863 | locus YLR221C, strain rsa3, active compounds read low 0.898 | locus YLR258W, strain gsy2, active compounds read low 0.902 | locus YLR262C, strain YPT6 (second series), active compounds read low 0.23 | locus YLR262C, strain YPT6, active compounds read low 0.166 | locus YLR268W, strain sec22, active compounds read low 0.597 | locus YLR320W, strain mms22, active compounds read low 0.75 | locus YLR330W, strain CHS5, active compounds read low 0.0549 | locus YLR342W, strain FKS1 (second series), active compounds read low 0.075 | locus YLR342W, strain FKS1, active compounds read low 0.0723 | locus YLR357W, strain rsc2, active compounds read low 0.538 | locus YLR370C, strain arc18, active compounds read low 0.657 | locus YLR371W, strain rom2, active compounds read low 0.123 | locus YLR418C, strain cdc73, active compounds read low 0.18 | locus YML016C, strain PPZ1, active compounds read low 0.548 | locus YML032C, strain rad52, active compounds read low 0.555 | locus YML124C, strain tub3, active compounds read low 0.805 | locus YMR058W, strain fet3, active compounds read low 0.838 | locus YMR078C, strain ctf18, active compounds read low 0.871 | locus YMR205C, strain PFK2, active compounds read low 0.776 | locus YMR223W, strain ubp8, active compounds read low 0.514 | locus YMR231W, strain pep5, active compounds read low 0.114 | locus YMR307W, strain GAS1, active compounds read low 0.192 | locus YNL067W, strain RPL9B, active compounds read low 0.841 | locus YNL071W, strain lat1, active compounds read low 0.827 | locus YNL153C, strain GIM3, active compounds read low 0.223 | locus YNL233W, strain BNI4, active compounds read low 0.408 | locus YNL271C, strain bni1, active compounds read low 0.846 | locus YNL298W, strain CLA4, active compounds read low 0.839 | locus YNL307C, strain MCK1, active compounds read low 0.37 | locus YNR052C, strain pop2, active compounds read low 0.273 | locus YOL147C, strain pex11, active compounds read low 0.757 | locus YOR061W, strain CKA2, active compounds read low 0.135 | locus YOR069W, strain VPS5, active compounds read low 0.687 | locus YOR070C, strain gyp1, active compounds read low 0.736 | locus YOR083W, strain WHI5, active compounds read low 0.728 | locus YOR106W, strain vam3, active compounds read low 0.387 | locus YOR136W, strain idh2, active compounds read low 0.867 | locus YOR144C, strain elg1, active compounds read low 0.833 | locus YOR184W, strain ser1, active compounds read low 0.387 | locus YOR265W, strain rbl2, active compounds read low 0.881 | locus YOR270C, strain vph1, active compounds read low 0.374 | locus YPL051W, strain arl3, active compounds read low 0.232 | locus YPL078C, strain atp4, active compounds read low 0.755 | locus YPL106C, strain sse1, active compounds read low 0.709 | locus YPL241C, strain CIN2, active compounds read low 0.286 | locus YPR119W, strain clb2, active compounds read low 0.354 | locus YPR163C, strain tif3, active compounds read low 0.889 | locus YPR167C, strain met16, active compounds read low 0.766 | strain wtn01, active compounds read low 0.468
